# Reference: the supplement of paper PMC9262897, “Low-cost anti-mycobacterial drug discovery using engineered E. coli” (Nature Communications, 2022)
# Where a name gives a salt, the structure may show the parent alone. ± gives the standard deviation of the averaged measurements.
# How the values were obtained:
# Experiment in all cases: growth (OD600 after 10 h); higher = more growth (less inhibition)
# [1] = system: E. coli TESEC Alr+ wild-type control; conditions: compound 0.1 mM; raw OD600 reference: median of DMSO wells 0.241, cell-free background 0.041
# Method: (§1)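 TESEC Mtb Alr E. coli, or the Alr+ wild-type control, in 384-well plates with Prestwick library compounds at 0.1 mM and 1% DMSO, across arabinose induction levels of 1E3 to 1E7 nM. Growth is read as OD600 after 10 h at 37 °C in triplicate biological replicates.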
# E. coli TESEC Mtb Alr [2] = conditions: compound 0.1 mM
# Method: as §1
# E. coli TESEC Mtb Asd = conditions: compound 0.1 mM
# Method: (§2)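 TESEC E. coli strains in which the native enzyme is deleted and replaced by arabinose-inducible Mtb Asd, DapB, CysH or TrpD, each grown in its selective medium. Strains were screened against the Prestwick library at 0.1 mM and 1% DMSO in 384-well format at low and high arabinose induction. Growth is read as OD600 after 10 h in triplicate.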
# E. coli TESEC Mtb Alr [3] = conditions: compound 0.1 mM; remark: listed apart in the source
# Method: (§3)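 TESEC Mtb Alr E. coli (ΔaraC ΔtolC ΔentC Δalr ΔdadX, arabinose-inducible Mtb Alr) or the Alr+ wild-type control strain, grown in defined M9-fructose medium without D-alanine in 96-well plates with Prestwick library compounds at 0.1 mM and 1% DMSO. Low Alr induction is 0.1 µM arabinose and high induction is 10 mM arabinose.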
# E. coli TESEC Mtb DapB = conditions: compound 0.1 mM
# Method: as §2
# [4] = system: E. coli TESEC Alr+ wild-type control; conditions: compound 0.1 mM; raw OD600 reference: median of DMSO wells 0.49, cell-free background 0.052
# Method: as §3
# [5] = arabinose 1000 nM, raw OD600 reference: median of DMSO wells 0.294, cell-free background 0.041
# [6] = arabinose 10000 nM, raw OD600 reference: median of DMSO wells 0.264, cell-free background 0.041
# [7] = arabinose 100000 nM, raw OD600 reference: median of DMSO wells 0.201, cell-free background 0.041
# [8] = arabinose 1000000 nM, raw OD600 reference: median of DMSO wells 0.193, cell-free background 0.041
# [9] = arabinose 10000000 nM, raw OD600 reference: median of DMSO wells 0.146, cell-free background 0.041
# [10] = arabinose induction (level): High, raw OD600 reference: median of DMSO wells 0.331, cell-free background 0.041
# [11] = arabinose induction (level): Low, raw OD600 reference: median of DMSO wells 0.417, cell-free background 0.041
# [12] = arabinose 100 nM, raw OD600 reference: median of DMSO wells 0.413, cell-free background 0.052
# [13] = arabinose 10000000 nM, raw OD600 reference: median of DMSO wells […], cell-free background 0.052
# [14] = arabinose induction (level): High, raw OD600 reference: median of DMSO wells […], cell-free background 0.041
# [15] = arabinose induction (level): Low, raw OD600 reference: median of DMSO wells 0.227, cell-free background 0.041
SMILES,growth [1],growth (E. coli TESEC Mtb Alr [2]; [5]),growth (E. coli TESEC Mtb Alr [2]; [6]),growth (E. coli TESEC Mtb Alr [2]; [7]),growth (E. coli TESEC Mtb Alr [2]; [8]),growth (E. coli TESEC Mtb Alr [2]; [9]),growth (E. coli TESEC Mtb Asd; [10]),growth (E. coli TESEC Mtb Asd; [11]),growth (E. coli TESEC Mtb Alr [3]; [12]),growth (E. coli TESEC Mtb Alr [3]; [13]),growth (E. coli TESEC Mtb DapB; [14]),growth (E. coli TESEC Mtb DapB; [15]),growth [4]
C=CC[C@]1(O)CC[C@H]2[C@@H]3CCC4=CC(=O)CCC4=C3C=C[C@@]21C [Altrenogest],0.132 ± 0.0045,0.16 ± 0.0073,0.167 ± 0.0079,0.144 ± 0.0049,0.0767 ± 0.0035,0.118 ± 0.005,0.148 ± 0.027,0.126 ± 0.021,0.376 ± 0.0056,0.134 ± 0.011,,,
CCC1(CC)C(=O)C=CNC1=O [Pyrithyldione],0.223 ± 0.0058,,,,,,0.398 ± 0.047,0.438 ± 0.018,0.389 ± 0.009,0.398 ± 0.025,0.205 ± 0.014,0.23 ± 0.01,
C[C@]12C[C@H]3S[C@H]3C[C@@H]1CC[C@@H]1[C@@H]2CC[C@]2(C)[C@@H](O)CC[C@@H]12 [Epitiostanol],0.248 ± 0.0036,,,,,,0.162 ± 0.018,0.337 ± 0.098,0.413 ± 0.014,0.265 ± 0.015,,,
C#CCN(C)[C@H](C)Cc1ccccc1 [Selegiline hydrochloride],0.251 ± 0.0044,0.305 ± 0.015,0.283 ± 0.0084,0.233 ± 0.026,0.185 ± 0.0036,0.17 ± 0.004,0.291 ± 0.064,0.391 ± 0.016,0.405 ± 0.017,0.342 ± 0.017,,,
Oc1cc(Cl)ccc1Oc1ccc(Cl)cc1Cl [Triclosan],0.0414 ± 0.0012,,,,,,0.0494 ± 0.0062,0.04643 ± 0.00015,0.052 ± 0.0048,0.054 ± 0.001,0.0466 ± 0.0004,0.0475 ± 0.0016,
c1ccc2c(c1)OCC(C1=NCCN1)O2 (centres undefined) [Idazoxan hydrochloride],0.23 ± 0.013,,,,,,0.373 ± 0.039,0.379 ± 0.019,0.401 ± 0.014,0.315 ± 0.0098,,,
CC(=O)NC1CCSC1=O (racemic) [N-Acetyl-DL-homocysteine Thiolactone],0.253 ± 0.013,0.312 ± 0.021,0.2598 ± 0.0021,0.222 ± 0.031,0.185 ± 0.005,0.144 ± 0.0094,0.29 ± 0.041,0.451 ± 0.01,0.402 ± 0.0097,0.35 ± 0.02,,,
C=CCC1(CC(C)C)C(=O)NC(=O)NC1=O [Butalbital],0.2428 ± 0.002,,,,,,0.407 ± 0.1,0.3 ± 0.074,0.395 ± 0.0067,0.37 ± 0.0073,,,
COP(=O)(OC)C(O)C(Cl)(Cl)Cl (centres undefined) [Trichlorfon],0.249 ± 0.0088,,,,,,0.348 ± 0.072,0.363 ± 0.079,0.412 ± 0.012,0.257 ± 0.17,0.208 ± 0.028,0.272 ± 0.071,
COc1cc2c(cc1OC)C(C)NCC2 (centres undefined),0.236 ± 0.0037,,,,,,0.337 ± 0.049,0.349 ± 0.082,0.408 ± 0.011,0.323 ± 0.025,0.212 ± 0.013,0.232 ± 0.0067,
CC[N+]1(C)CCCC(OC(=O)C(O)(c2ccccc2)c2ccccc2)C1 (centres undefined) [Pipenzolate bromide],0.217 ± 0.0052,,,,,,0.299 ± 0.035,0.469 ± 0.025,0.409 ± 0.023,0.348 ± 0.025,,,0.424 ± 0.016
CC(NC(C)(C)C)C(=O)c1cccc(Cl)c1 (centres undefined) [Bupropion hydrochloride],0.226 ± 0.0027,0.283 ± 0.018,0.257 ± 0.0069,0.229 ± 0.023,0.171 ± 0.0039,0.136 ± 0.0076,0.356 ± 0.055,0.41 ± 0.03,0.404 ± 0.012,0.365 ± 0.0095,,,
O=c1[nH]c2ccccc2n1CCCN1CCC(n2c(=O)[nH]c3cc(Cl)ccc32)CC1 [Domperidone],0.129 ± 0.0039,0.183 ± 0.0075,0.214 ± 0.015,0.149 ± 0.0082,0.09803 ± 0.00075,0.124 ± 0.0039,0.1177 ± 0.0011,0.176 ± 0.018,0.41 ± 0.0087,0.246 ± 0.0035,,,
"CN1CCC2(C)c3cc(O)ccc3N(C)C12 (single isomer, unassigned; (-)) [(-)-Eseroline fumarate salt]",0.225 ± 0.0084,0.287 ± 0.014,0.306 ± 0.0086,0.312 ± 0.015,0.168 ± 0.0079,0.19 ± 0.0049,0.194 ± 0.027,0.402 ± 0.064,0.42 ± 0.0066,0.317 ± 0.021,,,
O=C(NCNC(=O)NC1C(=O)NC(=O)N1CO)NC1C(=O)NC(=O)N1CO (centres undefined) [Imidurea],0.231 ± 0.0035,,,,,,0.336 ± 0.057,0.358 ± 0.074,0.44 ± 0.021,0.345 ± 0.012,0.207 ± 0.024,0.215 ± 0.032,0.545 ± 0.022
C[N+]1([O-])[C@@H]2C[C@@H](OC(=O)[C@H](CO)c3ccccc3)C[C@H]1[C@@H]1O[C@@H]12 (some centres undefined) [Scopolamin-N-oxide hydrobromide],0.262 ± 0.013,0.3 ± 0.013,0.28 ± 0.0081,0.24 ± 0.027,0.19 ± 0.0068,0.165 ± 0.0072,0.334 ± 0.068,0.408 ± 0.035,0.411 ± 0.021,0.347 ± 0.018,,,
NCCCNCCSP(=O)(O)O [Amifostine],0.25 ± 0.0069,,,,,,0.372 ± 0.057,0.431 ± 0.061,0.402 ± 0.011,0.352 ± 0.011,0.196 ± 0.0064,0.209 ± 0.0086,
C#C[C@]1(O)CC[C@H]2[C@@H]3CCC4=CC(=O)CCC4=C3C=C[C@@]21CC [Gestrinone],0.13 ± 0.0014,,,,,,0.216 ± 0.065,0.253 ± 0.12,0.374 ± 0.0073,0.165 ± 0.03,0.179 ± 0.015,0.212 ± 0.013,
c1ccc2nc(N3CCNCC3)ccc2c1 [Quipazine dimaleate salt],0.232 ± 0.008,,,,,,0.223 ± 0.013,0.257 ± 0.015,0.402 ± 0.0069,0.371 ± 0.02,0.215 ± 0.019,0.216 ± 0.012,0.47 ± 0.0099
